SARS 3CLpro inh: SARS-CoV 3CLpro protease inhibition. P0C6X7. recombinant SARS-CoV 3CLpro, quenched FRET peptide cleavage. inhibition, % at 6 µM. 0.14% of 290,000 active; in the data active means inhibition above about 12%
BoNT F protease: inhibitors of Botulinum neurotoxin F light chain protease | Multiplex microsphere protease cleavage assay, flow cytometry | inhibition, % at 10 µM | 0.22% of 360,000 active; in the data active means inhibition above about 35%, passing the limit was not always enough; inconclusive means no clear call, values can overlap the other calls
Anthrax LF prot: inhibitors of Bacillus anthracis lethal factor protease | inhibition, % at 10 µM | P15917 | multiplex microsphere protease cleavage assay, LF | 0.12% of 360,000 active
BoNT A protease: inhibitors of Botulinum neurotoxin A light chain protease | 0.17% of 360,000 active | AID 588499 | inhibition, % at 10 µM | multiplex microsphere protease substrate cleavage, flow cytometry
CCHF vOTU inh: CCHFV vOTU protease inhibition; Pep-AMC fluorescence; inhibition, % at 11.5 µM; 0.55% of 370,000 active; AID 651958; in the data active means inhibition above about 30%
Autofluor counter: flagged as autofluorescent in microsphere protease counterscreen | compound autofluorescence counterscreen, microsphere flow cytometry; active compounds read high | 3.1% of 360,000 active | fluorescence intensity (no concentration beside the values); in the data active means fluorescence intensity above about 16000; inconclusive means no clear call, values can overlap the other calls
Hits are given with their value; – = inactive; ? = inconclusive; · = not tested or not shown. An excerpt weighted towards active compounds, which were near 3.9% of everything screened. Unless noted, no stated cut-off is given here; in the data, active means inhibition above about 30%; inconclusive means no clear call, values can overlap the other calls; inactive means below that.

SMILES	SARS 3CLpro inh	BoNT F protease	Anthrax LF prot	BoNT A protease	CCHF vOTU inh	Autofluor counter
CC1=C(C)[N+](=O)C2CCCCC2N1[O-] (stereo not given)	–	–	–	?	–	17133
OC(COc1cccc2ccccc12)CN1CCCC1 (stereo not given)	–	–	–	–	–	–
COc1ccc(/C=C(/NC(=O)c2ccc(C)cc2)C(=O)N2CCCC2)cc1OC	–	–	–	–	–	–
C#CCNc1cc(C)nc2ncnn12	–	–	–	?	–	24731
N/C(=N\S(=O)(=O)c1cc(C(F)(F)F)cc(C(F)(F)F)c1)c1ccncc1	–	–	–	–	–	–
CCN1C(=O)CC(N2CCN(C(c3ccccc3)c3ccccc3)CC2)C1=O (stereo not given)	–	–	–	–	–	–
Cc1cccc(-c2nnc(SCC(=O)Nc3cccc4ccccc34)n2Cc2ccco2)c1	·	·	·	·	–	·
COC(=O)c1ccccc1NC(=O)COC(=O)c1ccc(C)c(NC(=O)c2ccco2)c1	–	–	–	?	–	21306
O=C(NCc1ccccc1)C(C(=O)c1ccc(F)cc1)n1ccccc1=O (stereo not given)	–	–	–	–	–	–
COCCNC(=O)NC(=O)COC(=O)Cc1ccc2c(c1)OCCO2	–	–	–	–	–	22511
Cc1cc(F)ccc1NC(=O)Cn1c(C)csc1=O	·	–	–	–	–	–
O=C(NCc1ccc2c(c1)OCO2)C1CCN(c2ccc(S(=O)(=O)N3CCCC3)cc2)CC1	–	–	–	–	–	19826
O=C(N/N=C\c1ccncc1)c1ccccc1O	–	–	–	–	–	–
CC(C)(C)OC(=O)NCc1ccccc1/C=C/S(=O)(=O)NCCc1ccccc1	·	·	·	·	–	·
CCN(CC)C(=O)c1sc(N2C(=O)Nc3ccccc3N2O)c(C(=O)OC)c1C	–	–	–	–	–	–
COc1ccc(/C=C2/SC(=S)N(CCC(=O)O)C2=O)cc1	–	–	–	–	–	21113
CCN(CC)C(=O)CC[C@H]1CC[C@]2(CCCN(Cc3cccnc3)C2)O1	·	·	·	·	–	·
CCOC(=O)[C@]12CCCC=C1N(CCCOC)C(=O)[C@@H]2CC(=O)NCc1cccc(C(F)(F)F)c1	·	·	·	·	–	·
Cc1ccc(SCc2cc(=O)[nH]c(/N=C(\N)Nc3ccc(C)c(C)c3)n2)cc1	–	–	–	–	·	25207
CN1CCC(OC(=O)COc2ccc(Br)cc2)CC1	–	–	–	–	–	–
CCOc1ccc(S(=O)(=O)N2CCCC(C(=O)N3CCN(c4ccccc4)CC3)C2)cc1 (stereo not given)	–	–	–	–	–	–
O=C(Nc1ccc2nsnc2c1)c1ccc2c(c1)OCO2	–	–	–	–	·	23719
C=CCn1c(SCc2c(F)cccc2Cl)nnc1-c1ccco1	–	–	–	–	–	16837
CCCCCn1c(C)c(CC(=O)Nc2ccc(Oc3cccnc3)c(C)c2)c2ccccc21	·	·	·	·	–	·
CC(=O)NNC(=O)c1ccncc1	–	–	–	–	–	–
SMILES	SARS 3CLpro inh	BoNT F protease	Anthrax LF prot	BoNT A protease	CCHF vOTU inh	Autofluor counter
Cc1cccc(N2CCN(S(=O)(=O)c3ccc4c(c3)n(C)c(=O)c(=O)n4C)CC2C)c1 (stereo not given)	–	–	–	?	–	19587
CC(=O)Nc1cccc(OCCCOc2cccc([N+](=O)[O-])c2)c1	·	–	–	–	–	–
Cc1cc(C(=O)NCCC2=CCCCC2)no1	–	–	–	–	–	25954
COc1ccccc1NC(=O)c1nnn(Cc2ccccc2)c1NC(=O)C(F)(F)F	–	–	–	–	–	–
O=C(NCC1CCCO1)C(C(=O)c1ccc(F)cc1)n1ccccc1=O (stereo not given)	–	–	–	–	–	21506
CCOC(=O)N1CCN(CCC(=O)Nc2cc(C)ccc2C)CC1	–	–	–	–	–	–
CN(CCN1CCc2ccccc2C1)Cc1nc(Cc2ccccc2F)no1	–	–	–	–	–	–
CCc1c(C)c2ccc(OCC(=O)N(C)C)c(C)c2oc1=O	–	–	–	–	–	21643
COC(=O)c1sc(NC(=O)COc2ccc(C)cc2)nc1C	–	–	–	–	–	20397
COc1ccc(CCNC(=O)Cn2cnc3c(cnn3-c3ccccc3Cl)c2=O)cc1OC	–	–	–	–	–	21068
COC(=O)c1sccc1NC(=O)c1cc(-c2cc(C)ccc2C)nc2ccccc12	–	–	–	–	–	21965
COC(=O)Cn1c(=NC(=O)c2cc(-c3cccs3)nc3ccccc23)sc2cc(S(N)(=O)=O)ccc21	–	–	–	38	–	–
O=C(Nc1ncn[nH]1)c1ccc(Cl)c(S(=O)(=O)N2CCCCCC2)c1	–	–	–	–	–	16856
CCCS(=O)(=O)N1CCC(C(=O)Oc2ccc(OC)cc2)CC1	–	–	–	–	–	–
COc1ccc(-c2nn(-c3ccccc3)cc2/C=C2/SC(=S)N(CCC(=O)O)C2=O)c(C)c1	–	–	37.0	–	–	–
CCNc1nc(NCC)nc(OCCNS(=O)(=O)c2cc(C)ccc2C)n1	–	–	–	?	–	21064
Cn1c(SCC(=O)Nc2ccc(C(=O)O)cc2)nnc1-c1ccccn1	·	·	·	·	–	·
COc1cc(C)c(S(=O)(=O)Nc2ccc(CC(=O)O)cc2)cc1C	–	–	–	–	–	25248
COc1cccc(OCCCn2cc(/C=C3/C(=N)N4C=C(C)SC4=NC3=O)c3ccccc32)c1	–	–	–	50	–	24218
CCc1ccc(C(=O)c2oc3nc(C)cc(C)c3c2N)cc1	–	–	–	–	–	20259
C=CCNC(=S)Nc1sc2c(c1C#N)CCCC2	–	–	–	–	–	–
CCOC(=O)c1cnn(-c2ccccc2)c1NC(=O)c1ccccc1	–	–	–	–	–	–
C=CCN1C(=S)CC(c2ccccc2)=Nc2ccccc21	–	–	–	–	–	–
CC1(C(=O)NS(=O)(=O)c2ccccc2)CCN1C(=O)CC1CC1 (stereo not given)	·	–	–	–	–	–
COCCCn1c(N)c(C(=O)OC(C)COC)c2nc3ccccc3nc21 (stereo not given)	–	–	–	–	–	–
CC(CC(=O)NCCc1ccc(S(N)(=O)=O)cc1)c1ccccc1 (stereo not given)	–	·	·	·	–	·
CCn1c(=O)cc(SCC(=O)NCc2ccc(C)cc2)c2ccccc21	–	–	–	–	–	–
CC(C)[C@H](NC(=O)c1ccc(C(C)(C)C)cc1)C(=O)N1CCN(Cc2ccc3c(c2)OCO3)CC1	·	–	–	–	–	–
COc1ccccc1N1CCN(S(=O)(=O)c2ccccc2)CC1	–	–	–	–	–	19619
COc1ccc(OC)c(/C=N/NC(=O)C(O)c2ccccc2)c1 (stereo not given)	–	–	–	–	–	–

Source: PubChem BioAssay (several laboratories)
